An excerpt weighted towards active compounds, which were near 12% of everything screened.
JMJD2A Tudor inh = blocks the human JMJD2A Tudor domain; actives 4.4% (n = 390,000); AlphaScreen JMJD2A-Tudor / H3K4me3 peptide binding; Potency, µM (series often up to 114 µM), usual class: inhibitors; note: nearly all actives have a fitted effect of over 50% in size
G9a block = blocks human histone lysine methyltransferase G9a | actives 8.8% (n = 350,000) | Potency, µM (highest dose often 102 µM), most hits filed as inhibitors | Q96KQ7 | G9a H3K9 monomethylation, AlphaScreen, 2 h | AID 504332; note: nearly all actives have a fitted effect of over 75% in size
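Enzyme 20 nM + cpd, 15 min RT; add b-H3K9 pep 500 nM / SAM 20 uM; 2 h RT; anti-H3K9me1 Ab 0.5 ug/mL + SA donor / anti-rabbit acceptor beads 20 ug/mL each, 10 min; AlphaScreen read.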
BAZ2B inh = inhibitors of human BAZ2B bromodomain; actives 4.4% (n = 360,000); Potency, µM (doses to about 114 µM), most hits filed as inhibitors; AlphaScreen BAZ2B-H3K14Ac peptide displacement; Q9UIF8; note: nearly all actives have a fitted effect of over 60% in size
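AlphaScreen luminescence quantifies BAZ2B engagement of H3K14Ac peptide; the protein and biotinylated peptide are both at 50 nM final, buffer PBS pH 7.4 with 0.01% Tween-20, all steps at room temperature.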
L3MBTL1 block = L3MBTL1 (human) inhibition; Q9Y468; AlphaScreen L3MBTL1–H3K9me1 peptide binding; Potency, µM (series often up to 57.1 µM), most hits filed as inhibitors; actives 0.66% (n = 230,000); AID 485360; note: nearly all actives have a fitted effect of over 60% in size
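First, the protein-peptide complex forms for 30 min at room temperature (L3MBTL1 50 nM, biotinylated H3K9me1 peptide 75 nM). Next, compounds are pin-transferred and incubated 30 min. Finally, AlphaScreen beads are added and read after 30 min.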
HP1b chromo inh = inhibitors of HP1-beta chromodomain binding to methylated histone tails. actives 0.56% (n = 390,000). P83916. Potency, µM (highest dose often 114 µM), most hits filed as inhibitors. AID 540317. AlphaScreen HP1-beta / biotin-H3K9me3 peptide binding; note: nearly all actives have a fitted effect of over 70% in size
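AlphaScreen: HP1-beta (50 nM) preformed 30 min with biotin-H3(1-18)K9me3 peptide (50 nM) in PBS pH 7.4, 0.01% Tween-20. Compound added for 30 min at RT, then streptavidin donor/nickel chelate acceptor beads (10 ug/mL) for 30 min.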
Sfp PPTase inh = inhibitors of Bacillus subtilis Sfp phosphopantetheinyl transferase | Q9F4F7 | Biochemical Sfp PPTase activity, qHTS | Potency, µM, actives largely listed as inhibitors | actives 3.5% (n = 310,000) | AID 1490;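 note: the enzyme is Sfp with the accession as filed and its product quenches rhodamine fluorescence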
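After 15 min at room temperature with compound, 15 nM Sfp received 5 uM rhodamine-CoA plus 12.5 uM BHQ-2-ybbR (50 mM Hepes pH 7.6, 10 mM MgCl2). Rate came from the fluorescence difference over 30 min, ex 525/em 598 nm.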
A number is an active result; 0 = inactive; ? = inconclusive; - = no result shown; [ ] = dose if it differs, or a comment. Calls come from the whole dose curve; as a rule, active = well fitted curve in the direction sought with a large enough effect; inconclusive = small, poorly fitted or top-dose-only effect, or another doubt; inactive = no such curve, though single readings can be large; an effect the other way counts as inactive or inconclusive.

SMILES	JMJD2A Tudor inh	G9a block	BAZ2B inh	L3MBTL1 block	HP1b chromo inh	Sfp PPTase inh
CN1CCN(Cc2nc3ccccc3c(=O)n2Cc2nc(-c3ccccc3F)cs2)CC1	0	35µM	0	0	0	?
CC(C)OCCCNC(=O)COc1ccc2oc3c(c2c1)CCCC3	0	0	0	-	0	0
Cc1ccc(-c2nnn(CC(=O)N(CC(=O)NC3CCCCC3)c3ccccc3F)n2)o1	0	35µM	?	-	0	0
O=C(C1CC1)N1CCc2cc(Br)cc(S(=O)(=O)NCCCN3CCCC3)c21	?	50µM	0	0	0	0
COC(=O)c1cc2c(ccn2-c2ccc(F)cc2)n1CC(C)C	?	45µM	?	0	0	0
CCCCCCCCCCCCC/C=C/[C@@H](O)[C@H](COP(=O)([O-])OCC[N+](C)(C)C)NC(=O)CCCCCCCCCCCCCCCCC	-	-	-	-	-	0
COc1ccc(NS(=O)(=O)N2CCCCC2)cc1	0	-	-	-	0	-
CCOC(=O)C1CCCN(C2=C(NS(=O)(=O)c3ccc(Br)cc3)C(=O)c3ccccc3C2=O)C1 (stereo unspecified)	10µM	-	8.91µM	-	10µM	?
COc1ccc(N2C(=O)CC(NCC#N)C2=O)cc1 (stereo unspecified)	0	28.2µM	0	0	0	0
CCc1ccc(NC(=O)C(=O)NCC2CCCN2S(=O)(=O)c2ccccc2)cc1 (stereo unspecified)	0	0	0	0	0	-
C#CCOCCOCCOCCNc1nc(N2CCN(C(=O)[C@H]([C@@H](C)CC)n3cc(CCCCN)nn3)CC2)nc(N2CCN(C(=O)[C@H](CCCCN)n3cc(CCC(=O)O)nn3)CC2)n1	0	0[2.33 µM]	0	0	0	-
Nc1c(Br)cc(Br)c2c1-c1ccc([N+](=O)[O-])cc1C2	0	-	-	-	0	-
Cc1ccc(S(=O)(=O)Nc2cccc3ccc[n+](C)c23)cc1	50µM	-	-	-	-	0
CCc1ccccc1NC(=O)CN(C)S(=O)(=O)c1cccc2nsnc12	0	0	-	-	0	-
COC(CNC(=O)C1CCN(S(=O)(=O)c2ccc3nc4c(c(C(=O)O)c3c2)CC(C)CC4)CC1)OC (stereo unspecified)	0	32µM	?	-	0	0
CCC(Sc1ccc2nnc(-c3ccc(F)cc3)n2n1)C(=O)O (stereo unspecified)	?	?	0	0	0	0
NC(=O)c1ccc[n+](CC(=O)c2cccc([N+](=O)[O-])c2)c1	0	0	0	-	0	0
CCOC(=O)Nc1cc(C)c(Cl)cc1OC	0	0	0	0	0	0
COc1cc(NC(=S)NN2CCN(C)CC2)cc(OC)c1OC	0	0	0	0	0	0
NS(=O)(=O)c1ccc(CCNC(=O)CSc2ccccc2)cc1	0[11.4 µM]	0	0	0	0	0
CCOC(=O)/C(=N\Nc1ccccc1)P(=O)(c1ccccc1)c1ccccc1	0	0	?	0	0	20µM
Cc1ccc(C)c(OCCOCCN2CC(C)OC(C)C2)c1C (stereo unspecified)	1µM	13µM	25µM	-	?	?
COc1ccc(C)cc1S(=O)(=O)n1c([N+](=O)[O-])cnc1C	0	?	0	0	0	0
CN(C)S(=O)(=O)n1cc(/C=C(\NC(=O)c2ccccc2Cl)C(=O)N2CCCC2)c2ccccc21	0	0	0	-	0	0
CCc1ccc(CNC(=O)CCc2cn(C)c3ccccc23)cc1	0	0	0	-	0	0
SMILES	JMJD2A Tudor inh	G9a block	BAZ2B inh	L3MBTL1 block	HP1b chromo inh	Sfp PPTase inh
COc1ccc(CCNC(=O)c2nnn(CC(=O)Nc3ccccc3)c2N)cc1OC	?	0[0.0925 µM]	?	0	0	0
Clc1cccc(CSc2nnc([C@@H]3CCCN3)o2)c1	0	0[0.501 µM]	79µM	0	0	0
CN(C)C(CNC(=O)CCNS(=O)(=O)c1ccccc1C(F)(F)F)c1ccccc1 (stereo unspecified)	0	0	0	0	0	-
COc1ccc(NC(=S)NC2CCCCC2)cn1	0	0	-	0	0	0
COc1ccc(CCNC(=O)CNCC2CCCCC2)cc1OC	25.1µM	0	56.2µM	-	?	0
Cc1cc(C)c(NC(=O)Cn2c(=O)oc3cc(S(=O)(=O)N4CCCCCC4)ccc32)c(C)c1	0	0	0	-	0	-
O=C(O)c1ccc(S(=O)(=O)c2ccc3c(c2)C(=O)N(NC(=O)c2ccccc2)C3=O)cc1	0	0	0	-	0	0

Screens (PubChem)
